High-throughput results as filed in PubChem.
Pf growth 48h – inhibits P. falciparum growth in the first generation, 48 h; P. falciparum luciferase growth in erythrocytes, 48 h; Potency, µM (highest dose often 28.7 µM), for inactives: at the highest dose activity change, negative = inhibition, actives largely listed as inhibitors; actives 5.9% (n = 310,000); AID 504832
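Erythrocytes infected with P. falciparum carrying an integrated firefly luciferase reporter (2% hematocrit, 0.1% parasitemia final) were exposed to compounds in RPMI 1640 with 0.5% Albumax at 37 C, 5% CO2. Growth inhibition was scored as reduced luminescence.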
Vaccinia mCherry – inhibitors of vaccinia virus infection (mCherry reporter signal). Vaccinia virus mCherry reporter infection, fluorescence. Potency, µM (highest dose often 36.5 µM), for inactives: at the top dose activity change, negative = inhibition, usual class: inhibitors. actives 0.63% (n = 310,000); calls by dose curve; tested in A549 cells; also: nearly all actives have a fitted effect of over 35% in size
AMA1-RON2 inh – AMA1-RON2 (P. falciparum) interaction inhibition; AlphaScreen AMA1-biotinylated RON2 peptide binding; Potency, µM (doses to about 58.2 µM), inactives show at the highest dose activity change, negative = inhibition, most hits filed as inhibitors; actives 0.2% (n = 360,000); AID 720542;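 also: 0% = vehicle wells and -100% = peptide control; nearly all actives have a fitted effect of over 45% in size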
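AMA1 (3D7) with his tag at 25 nM final met compounds first, then biotinylated RON2 peptide at 25 nM; detection used donor plus acceptor beads, 10 µg/mL apiece, read by AlphaScreen after 30 min at room temperature.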
Vaccinia Venus – inhibitors of vaccinia virus (Venus reporter); Vaccinia virus Venus reporter expression, fluorescence; Potency, µM (series often up to 36.5 µM), without a hit: at the top dose activity change, negative = inhibition, actives largely listed as inhibitors; actives 0.46% (n = 330,000); calls by dose curve; tested in A549 cells; also: nearly all actives have a fitted effect of over 30% in size
Pf growth 96h – P. falciparum growth inhibition at 96 hour, primary screen for plastid delayed-death inhibitors. P. falciparum luciferase reporter growth, 96 h. AID 504834. Potency, µM (top dose mostly 28.7 µM), inactives show at the top dose activity change, negative = inhibition, actives largely listed as inhibitors. actives 6.9% (n = 320,000)
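Erythrocytes infected with luciferase-expressing P. falciparum were dispensed at 2% hematocrit and 0.05% parasitemia (final), then incubated with compounds 96 hours at 37 C in 5% CO2. Luminescence after detection reagent addition reported growth.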
Active calls of the source: *; i = inactive; ? = inconclusive; nt = not tested or not shown; [ ] = dose if it differs, or a comment. The list is not random: actives were taken first. Their share in the collection is about 8.7%. Unless noted, calls follow the shape of the dose curve; as a rule, active = well fitted curve in the direction sought with a large enough effect; inconclusive = small, poorly fitted or top-dose-only effect, or another doubt; inactive = no such curve, though single readings can be large; an effect the other way counts as inactive or inconclusive. Unless noted, % is scaled to controls: 0 for no effect and ±100 for the full control effect; potency is read from the fitted curve at half-maximal effect.

SMILES	Pf growth 48h	Vaccinia mCherry	AMA1-RON2 inh	Vaccinia Venus	Pf growth 96h
COc1ccc(-c2nc3ccccc3s2)cc1NC(=O)c1cccc([N+](=O)[O-])c1C	nt	-16%	nt	-14%	nt
CCOc1cc2c3c(c1)C1(C(=O)N3C(C)(C)CC2C)C(C#N)=C(N)N2C(=C1C#N)Nc1ccccc12 (configuration not stated)	3.3µM*	-24%	-18%[2.32 µM]	-28%	?
COc1ccc(C2=NOC(C(=O)NCc3ccc(F)cc3)C2)cc1OC (configuration not stated)	-28%	-32%	2%	?	2.3µM*
Cc1ccc(-c2nc3nc(C)cc(Nc4ccccc4O)n3n2)cc1	nt	-22%	nt	3%	nt
Cc1cc(C)n(CC(O)COc2ccccc2C(=O)Nc2ccccc2)n1 (configuration not stated)	1.9µM*	nt	?	nt	?
O=C(CSc1nc2ccc(Nc3nc(N4CCOCC4)nc(N4CCOCC4)n3)cc2s1)Nc1ccccc1F	?	nt	-7%	nt	10µM*
Cc1ccc(-c2nc3ncccc3o2)cc1NC(=O)c1ccccc1Br	nt	-8%	nt	-5%	nt
COC(=O)[C@@]1(Cc2ccc(OC)cc2)[C@H]2c3cc(C(=O)N4CCCC4)n(Cc4ccccn4)c3C[C@H]2CN1C(=O)c1ccccc1	nt	25%	59%	8%	nt
COc1cc2c(cc1OC)C(COc1ccccc1OC)N(C(=O)C(C)C)CC2 (configuration not stated)	?	-5%	-4%	-6%	10µM*
CCN1C(=O)[C@H]2[C@@H](c3ccc(-c4ccc5c(c4)OCO5)cc3)N[C@@](Cc3ccccc3)(C(=O)OC)[C@H]2C1=O	nt	-10%	-3%	-23%	nt
CCOC(=O)c1c(C)[nH]c(C(=O)Cn2c(=O)c3c(ncn3CC)n(Cc3ccccc3)c2=O)c1C	8.3µM*	nt	-10%	-11%	10µM*
COc1cc(C2CC(=O)N(CC(=O)NCc3ccco3)c3ccccc3S2)cc(OC)c1OC (configuration not stated)	10µM*	nt	0%	nt	85%
CCOc1ccc(CCNC(=O)c2cnc3sc(N4CCCCC4)nn3c2=O)cc1	nt	-7%	nt	-1%	nt
C=CCc1cccc(/C=N/NC(=O)C(=O)Nc2ccc(C)cc2)c1O	11%	-2%	66%	-17%	?
Cc1ccc(-n2cc(CNCCc3ncc(C)[nH]3)c(-c3ccc(F)cc3)n2)cc1	1.7µM*	?	27%	?	20%
COC(=O)CCNC(=O)N1CCN(c2nnc(C)c3c(C)n(-c4ccccc4)nc23)CC1	nt	-1%	nt	3%	nt
CCN(C(=O)c1ccc(C(C)(C)C)cc1)c1nnc(Cn2nnc3ccccc32)s1	10µM*	?	-12%	?	120%
CCc1ccc2oc(C(=O)N(Cc3cccc(Cl)c3)Cc3ccco3)c(C)c2c1	nt	-6%	nt	5%	nt
CCOc1ccc(CCN2C(=O)C(=O)N([C@H](CCCN(C)Cc3ccccc3)CNCc3ccccc3)C[C@@H]2C(C)C)cc1	9.3µM*	nt	nt	nt	3.7µM*
COc1cc2c(cc1OC)CN(C(=O)c1ccc([N+](=O)[O-])o1)CC2	?	-15%	-3%	-24%	4.1µM*
C/C(CCC12CC3CC(CC(C3)C1)C2)=N\NC(N)=S	nt	11µM*	63%	?	?
O=C(C[n+]1ccccc1)c1ccc(I)cc1	nt	-18%	nt	-11%	nt
O=C(Nc1ccc(N2CCN(C(=O)c3ccco3)CC2)cc1)c1cc(Br)ccc1Cl	13µM*	-29%	-5%[11.6 µM]	?	10µM*
CC(C)CNC(=S)NC1CC2CCCC(C1)N2Cc1cccs1 (configuration not stated)	13µM*	-6%	-9%	-20%	3.7µM*
CCOc1ccc(Nc2cc(C)nc3nc(Cc4ccc(Cl)cc4)nn23)cc1	nt	-18%	nt	-7%	nt
SMILES	Pf growth 48h	Vaccinia mCherry	AMA1-RON2 inh	Vaccinia Venus	Pf growth 96h
COc1ccccc1S(=O)(=O)Cc1ccc(C(=O)NCc2cccs2)o1	0.83µM*	nt	-4%	nt	nt
Cc1ccc(-c2cc3c(nn2)-c2ccccc2C3=O)cc1	0.52µM*	?	-11%	3%	0.37µM*
CN(C)c1ccc(/C=C2\C(Cl)=Cc3ccccc32)cc1	nt	29%	nt	-5%	nt
COc1ccc(/C=N/Nc2nc(Nc3ccccc3)nc(N3CCCC3)n2)cc1[N+](=O)[O-]	2.1µM*	-15%	79%	?	-6%
CCC(=O)N1CCN(c2ccccc2NC(=O)COc2ccc(C(C)C)cc2)CC1	10µM*	nt	8%	nt	?
Cn1c(=O)c(=O)n(C)c2cc(C(=O)NCc3ccccc3Cl)ccc21	nt	-4%	nt	-4%	nt
COC(=O)C1=C(C)NC(C)=C(C(=O)OCCN2CCN(C(c3ccccc3)c3ccccc3)CC2)C1c1cccc([N+](=O)[O-])c1 (configuration not stated)	1.7µM*	nt	nt	nt	2.4µM*
Cc1ncc2c(c1CNC(=O)/C=C/c1cccs1)CCN(C(=O)c1noc3c1CCCC3)C2	nt	-8%	nt	-2%	nt
O=S(=O)(c1ccccc1)c1cnn(-c2ccccc2)c1-c1ccc(F)cc1	?	nt	-18%	nt	5.9µM*
CS(=O)(=O)Oc1ccc(Br)cc1/C=C1/N=C(c2ccco2)OC1=O	-8%	-15%	-12%	3%	10µM*
NCCOB(c1ccccc1)c1ccccc1	nt	-6%	nt	-10%	nt
COc1ccc(OC)c(NC(=O)c2oc(=O)c3ccccc3c2-c2ccccc2)c1	nt	-9%	nt	-2%	nt
CCCc1nc2ccc(NC(=O)c3ccco3)cc2c(=O)n1Cc1ccccc1Cl	2.3µM*	?	-7%	-24%	0%
COc1ccc(S(=O)(=O)Nc2ccc(F)cc2)cc1N(C)S(=O)(=O)c1ccc(Cl)cc1	5.2µM*	?	8%	?	-20%
O=C(COCc1cc(-c2ccc3c(c2)OCO3)on1)Nc1cc(C(F)(F)F)ccc1Cl	nt	-11%	nt	1%	nt
Cc1ccccc1N(C(=O)c1cccs1)c1nc2ccccc2s1	nt	-2%	-29%	-11%	?
COc1ccc(-c2csc(Nc3ccc(S(=O)(=O)Nc4cc(OC)nc(OC)n4)cc3)n2)cc1	29%	-7%	-10%	-16%	15µM*
N#CC1=C(N)NC(SCC(=O)c2ccc(Cl)cc2)=C(C#N)C12CCCC2	?	-1%	5%	-16%	nt
Cc1ccc2scc(N3CCN(c4ccccc4)CC3)c(=O)c2c1	nt	i	nt	-11%	nt
CCOc1ccc(C(C(=O)NCC2CCCO2)N(C(=O)c2snc(C(N)=O)c2N)c2ccc(F)cc2)cc1 (configuration not stated)	?	-8%	-1%	-9%	21%
Oc1cc2cc(-c3csc(-c4ccc(F)cc4)n3)cc3c2n1CCC3	nt	17%	nt	-8%	nt
CCc1ccc2oc(C(=O)Nc3ccccc3C(=O)OC)cc(=O)c2c1	nt	-19%	nt	-9%	nt
CCCNC(=O)C(Cc1ccccc1)NC(=O)c1cccc([N+](=O)[O-])c1 (configuration not stated)	8.3µM*	-1%	-1%	-6%	?
COc1ccc([C@]23Cc4c(ccc5ccccc45)C(O2)C2=C(CCCC2=O)O3)cc1	18%[5.75 µM]	nt	nt	nt	?
COc1ccc(NC(=O)C(Cc2ccccc2)NS(=O)(=O)c2ccc3c(c2)CCC(=O)N3)c(OC)c1 (configuration not stated)	nt	-6%	nt	5%	nt
COc1ccccc1NC(=S)N(Cc1ccco1)Cc1cc2cc(C)c(C)cc2[nH]c1=O	13µM*	?	-12%	?	2.1µM*
Cc1ccc(Cl)cc1NC(=O)Cn1c(=O)oc2cc(S(=O)(=O)N3CCCC3)ccc21	nt	-18%	nt	-18%	nt
CC(C)Sc1cc(N2CCCC2)nc(-c2ccc(F)cc2)n1	13µM*	nt	9%	?	?
